The text below walks through data of the supplement of paper PMC10121225.

Where a name gives a salt, the structure may show the parent alone.
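Further: immunostained co-cultures imaged by high-content microscopy, Z-score per plate against mean and SD of 0.1% DMSO wells, compounds added on differentiation day 18, analysed day 21.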

The assay relates to hN + hpA co-culture (H1 iNGN2 human neurons + human primary astrocytes). Kind of assay: presynaptic density (SYNAPSIN1 puncta per MAP2 neurite area), Z-score vs DMSO controls; higher = more presynaptic puncta (synapse-promoting). The settings on record: 3 µM; 72 h.
Regarding `CN(Cc1cnc2nc(N)nc(N)c2n1)c1ccc(C(=O)N[C@@H](CCC(=O)O)C(=O)O)cc1` [Methotrexate], the “presynaptic density (Z-score)” value was -0.494.

For the compound `O=C(Nc1cccc(Cl)c1)c1ccccn1`, the “presynaptic density (Z-score)” value is 0.851.

As for `Cc1ccc(-c2cc(C(F)(F)F)nn2-c2ccc(S(N)(=O)=O)cc2)cc1`, the “presynaptic density (Z-score)” value was -0.625.

With `C[C@]12CC[C@@H]3c4ccc(O)cc4C[C@@H](CCCCCCCCC[S+]([O-])CCCC(F)(F)C(F)(F)F)[C@H]3[C@@H]1CC[C@@H]2O` (some centres undefined) [Fulvestrant], the “presynaptic density (Z-score)” value was -0.41.

With `O=C(Nc1cccnc1)N1CCC(Cc2cccc(Oc3ccc(C(F)(F)F)cn3)c2)CC1`, the “presynaptic density (Z-score)” value was -1.87.

With `c1ccc(NCc2ccc(CNc3ccccn3)cc2)nc1`, the “presynaptic density (Z-score)” value is -0.658.

As for `COc1ccc(C2CNC(=O)C2)cc1OC1CCCC1` (centres undefined) [Rolipram], the “presynaptic density (Z-score)” value is -0.353.

Turning to `O=C(O)c1cccc(-c2noc(-c3ccccc3F)n2)c1` [Ataluren (PTC124)], the “presynaptic density (Z-score)” value was -0.0102.

For `O=C1NC(=O)/C(=C/c2cccc(C(F)(F)F)c2)S1`, the “presynaptic density (Z-score)” value was -1.18.

Turning to `C=CC(=O)N1CCC[C@@H](n2nc(-c3ccc(Oc4ccccc4)cc3)c3c(N)ncnc32)C1`, the “presynaptic density (Z-score)” value is -0.341.

Consider `CC(C)(C)c1cnc(CSc2cnc(NC(=O)C3CCNCC3)s2)o1`, for which the “presynaptic density (Z-score)” value was -3.77.

Turning to `CN(C)Cc1ccc(-c2nc3cccc4c3n2CCNC4=O)cc1`, the “presynaptic density (Z-score)” value was -0.178.

With `CCOC(=O)C1=C(COCCN)NC(C)=C(C(=O)OC)C1c1ccccc1Cl` (centres undefined), the “presynaptic density (Z-score)” value is -1.97.

As to `CCCCCCCCCCCC1=C(O)C(=O)C=C(O)C1=O`, the “presynaptic density (Z-score)” value is -0.826.

Regarding `C[C@@H](O[C@H]1OCCN(Cc2n[nH]c(=O)[nH]2)[C@H]1c1ccc(F)cc1)c1cc(C(F)(F)F)cc(C(F)(F)F)c1` [Aprepitant], the “presynaptic density (Z-score)” value worked out at 0.895.

Turning to `CC(C)(C)c1nc(-c2cccc(NS(=O)(=O)c3c(F)cccc3F)c2F)c(-c2ccnc(N)n2)s1`, the “presynaptic density (Z-score)” value is 0.941.

Take `N#Cc1ccc(C(c2ccc(C#N)cc2)n2cncn2)cc1`: the “presynaptic density (Z-score)” value turned out to be 0.0621.

Turning to `Cc1noc(-c2ccc(CSCCC(=O)O)cc2)c1NC(=O)OC(C)c1ccccc1Cl` (centres undefined), the “presynaptic density (Z-score)” value stood at 0.975.

For the compound `COc1cc(Nc2c(C#N)cnc3cc(OCCCN4CCN(C)CC4)c(OC)cc23)c(Cl)cc1Cl` [Bosutinib (SKI 606)], the “presynaptic density (Z-score)” value is -1.36.

For `CCOC(=O)C1=C(N)Oc2ccc(Br)cc2C1C(C#N)C(=O)OCC` (centres undefined), the “presynaptic density (Z-score)” value came to 0.81.

Consider `CC1COCCN1c1cc(C2(S(C)(=O)=O)CC2)nc(-c2cccc3[nH]ccc23)n1` (centres undefined), for which the “presynaptic density (Z-score)” value stood at 0.445.

With `CCN(CC)CCNC(=O)c1cc(Cl)c(N)cc1OC` [MetoclopraMide HCl], the “presynaptic density (Z-score)” value was found to be 0.023.

For the compound `CN1CCC(CNc2ccc3ncc(-c4cccc(OC(F)(F)F)c4)n3n2)CC1`, the “presynaptic density (Z-score)” value was -2.44.

For `COc1cc(F)c(C(C)C)cc1-c1ccc(C(F)(F)F)cc1CN1C(=O)O[C@H](c2cc(C(F)(F)F)cc(C(F)(F)F)c2)[C@@H]1C` [Anacetrapib (MK-0859)], the “presynaptic density (Z-score)” value was -0.588.
